Screens as filed in PubChem.
D2 PAM-1 – HTS Assay for Positive Allosteric Modulators of the Human D2 Dopamine Receptor: Primary Screen for Potentiators. D(2) dopamine receptor (Homo sapiens), P14416. hit rate 0.34% among 340,000. AID 485347, 2010. HEK293 T-REx D2, calcium flux, EC20 dopamine potentiation. potentiation, % at 10 µM;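 active means potentiation over 3 SD above the plate norm, cut at about 30% in these data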; further: 0% is about no effect
Target sequence (P14416 whole entry, looked up): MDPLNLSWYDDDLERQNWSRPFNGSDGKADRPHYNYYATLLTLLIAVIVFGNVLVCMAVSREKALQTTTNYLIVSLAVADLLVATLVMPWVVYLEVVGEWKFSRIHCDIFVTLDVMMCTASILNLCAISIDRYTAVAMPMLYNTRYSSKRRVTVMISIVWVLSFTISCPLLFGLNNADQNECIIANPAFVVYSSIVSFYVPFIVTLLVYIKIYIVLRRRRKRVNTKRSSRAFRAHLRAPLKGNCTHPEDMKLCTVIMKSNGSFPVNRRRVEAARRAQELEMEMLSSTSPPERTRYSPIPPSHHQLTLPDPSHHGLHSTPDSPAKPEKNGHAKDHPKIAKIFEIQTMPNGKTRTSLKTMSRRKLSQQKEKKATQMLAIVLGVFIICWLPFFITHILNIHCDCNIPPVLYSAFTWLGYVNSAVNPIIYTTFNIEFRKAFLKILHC
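Tetracycline-induced Hek293 Trex D2 cells, force-coupled to calcium, loaded with no-wash calcium dye. Compound added with 180 s kinetic read for agonism, then EC20 dopamine and a further 180 s read for potentiation.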
D2 ag-1 – Beta-Arrestin HTS for Positive Allosteric Modulators of the Human D2 Dopamine Receptor: Agonists. D(2) dopamine receptor (Homo sapiens), P14416. DiscoveRx PathHunter D2 beta-arrestin, luminescence, 90 min; 100% = 57 uM dopamine signal. activation, % (concentration not given with the values). hit rate 0.084% among 360,000; in the data active means activation above about 40%
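Agonist mode: compounds alone added to overnight-plated D2 PathHunter cells for 90 min at 37 C, with 57 uM final dopamine (EC100) defining full response. Beta-arrestin recruitment detected by chemiluminescent reagent, read after 1 h at ambient temperature.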
D2 ag-2 – HTS Assay for Allosteric Agonists of the Human D2 Dopamine Receptor: Primary Screen for Agonists | HEK293 T-REx D2 cells, calcium flux agonist mode | D(2) dopamine receptor (Homo sapiens), P14416 | activation, % at 2 µM | hit rate 0.53% among 340,000;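 active means activation over 3 SD above normal in the single-dose calcium agonist read, cut at about 30% in these data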; further: 0% is about no effect
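Agonism scored from kinetic calcium signal (1 read/sec, 180 s) following compound pin transfer, after a 10 s baseline. Cells: HEK293 Trex line expressing inducible D2 receptor coupled to calcium, dye-loaded after overnight culture at 30 C.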
D2 antagonist – HTS Assay for Allosteric Antagonists of the Human D2 Dopamine Receptor: Primary Screen for Antagonists | hit rate 2% among 340,000 | inhibition, % at 10 µM | HEK293 TREx D2 cells, calcium flux, dopamine EC80; in the data active means inhibition above about 30%; inactive means below that, where a call was filed; further: 0% is about no effect
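Compounds are added to dye-loaded, induced HEK293 T-REx cells coupled to calcium release via D2; after a 3 min kinetic read an EC80 dopamine stimulus is given and fluorescence is recorded for 3 more min.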
D2 PAM-2 – Beta-Arrestin HTS for Positive Allosteric Modulators of the Human D2 Dopamine Receptor: Potentiators. D(2) dopamine receptor (Homo sapiens), P14416. DiscoveRx D2 beta-arrestin cells, luminescence, 90 min; 100% = 57 uM dopamine signal. potentiation, % (no concentration beside the values). hit rate 0.23% among 360,000. AID 624464, 2012; in the data active means potentiation above about 50%
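PathHunter D2 cells, attached overnight at 37 deg C, received compound in DMSO plus dopamine at EC20 (50 nM final) for 90 min at 37 deg C. Beta-arrestin recruitment was read as luminescence after 1 h with detection reagent at ambient temperature.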
The depositor's hits bear a star; ? = inconclusive; . = no result shown. Sampled rows, rich in hits. Any-hit rate of the full collection: about 2.4%.

SMILES	D2 PAM-1	D2 ag-1	D2 ag-2	D2 antagonist	D2 PAM-2
Cc1ccc(Cl)cc1N1C(=O)N(Cc2ccc(C#N)cc2)c2ccccc2S1(=O)=O	-2.3	.	0.5	.	.
Cc1cccc2c3c([nH]c12)CCN(C)C3	-28.1	-4.0	1.7	66.1*	-23.7
COCCCN1CC23C=CC(O2)C(C(=O)O)C3C1=O (configuration not stated)	10.0	-1.8	0.2	-15.4	-3.6
CCOc1ccc(-c2ccc(NS(=O)(=O)c3cc(C)c(C)cc3C)cc2)nn1	-7.9	.	0.5	.	.
COc1cccc(C2=NOC(C(=O)Nc3ccc4c(c3)OCO4)C2)c1OC (configuration not stated)	-24.9	0.8	0.1	59.8*	-15.6
CCCc1cc(=O)n2c(C(=O)Nc3ccc(OCC)cc3)c(C(=O)Nc3ccc(C)cc3)sc2n1	-20.6	.	-0.9	.	.
CCCCCC(=O)Nc1cc(N(C)C)nc2ccccc12	-12.1	-9.1	-1.3	35.2*	-20.6
COc1ccc([N+](=O)[O-])cc1NC(=S)NC(NC(=O)C(c1ccccc1)c1ccccc1)C(Cl)(Cl)Cl (configuration not stated)	-19.0	1.4	-0.1	71.3*	-23.2
COCCN(C(=O)C1=COCCO1)c1c(N)n(Cc2ccccc2)c(=O)[nH]c1=O	0.8	-0.4	-0.9	6.1	-7.7
Cc1ccc(NC(=O)C(C)OC(=O)/C=C/c2ccccc2)cc1S(=O)(=O)N1CCOCC1 (configuration not stated)	40.9*	-2.8	-0.1	0.9	-3.8
O=C(NC(Sc1ccc(Cl)cc1)C(=O)O)c1ccccc1 (configuration not stated)	.	-1.9	.	.	-12.0
O=c1c(Cc2ccc(F)cc2)c(O)ccn1CCc1ccccn1	-7.0	-4.4	0.8	40.9*	-1.9
C=CCC1c2cccc(C(=O)O)c2C(=O)N1c1cccc(C)c1 (configuration not stated)	9.1	0.8	0.0	32.2*	3.9
CCC(C)c1ccc(S(=O)(=O)N2CCN(CC(O)COCC3CCCO3)CC2)cc1 (configuration not stated)	-8.6	-4.4	-0.5	33.2*	-9.4
Cc1cccc(-c2nc(CN3CCCC(C(=O)NCc4ccc(Cl)cc4)C3)c(C)o2)c1 (configuration not stated)	7.0	.	2.4	.	.
COc1c(C)cc(Br)cc1C(=O)O	-8.5	-1.2	1.3	40.5*	-4.7
CN(c1ccccc1)c1nc(N)c([N+](=O)[O-])c(N2CCCCCC2)n1	4.4	0.1	0.3	6.4	-12.1
COc1cccc(CNS(=O)(=O)c2ccc3c(c2)C(C(C)C)C(=O)N3)c1 (configuration not stated)	4.8	.	0.3	.	.
Cc1ccn2c(=O)nc(SCC(=O)Nc3cc(C)on3)nc2c1	-9.6	-1.0	-0.8	41.6*	1.2
CC(C)c1cccc(OCCN2CCCC2)c1	-22.9	5.7	0.5	70.5*	-22.7
CN(Cc1ccccc1)C(=O)CSc1nc2ccsc2c(=O)n1-c1ccc(F)cc1	13.3	.	1.1	.	.
CCCCNCC1CCCO1 (configuration not stated)	-20.6	-2.6	0.4	69.6*	-6.5
COc1ccc(CN2CCSCC2)c(OC)c1C	-6.0	-4.2	-0.5	-17.1	-10.8
CCn1c(SCC(=O)Nc2cc3oc4ccccc4c3cc2OC)nnc1-c1cccs1	-15.2	11.8	36.8*	44.8*	0.3
O=c1cc(N2CCCCC2)c(-c2ccccc2)nn1Cc1c(Cl)cccc1Cl	15.8	-3.9	0.3	31.9*	-10.3
SMILES	D2 PAM-1	D2 ag-1	D2 ag-2	D2 antagonist	D2 PAM-2
COc1ccc(-n2c(=O)c3c(c4cc(OC)ccc4n3C)n(Cc3cccc(OC)c3)c2=O)cc1	-9.4	.	0.7	.	.
COc1cccc(C(=O)NCC(=O)N/N=C/c2cccc(OC(=O)c3ccc([N+](=O)[O-])cc3)c2)c1	.	4.2	.	.	4.4
COc1ccc(S(=O)(=O)N2CCC(n3c(C(F)(F)F)nc4cccnc43)CC2)cc1OC	.	.	-0.5	.	.
COc1ccc(C(=O)NCCc2sc(-c3cccc(F)c3)nc2C)cc1	16.9	.	.	.	.
CC1(NC(=O)C2CCCCC2)CCS(=O)(=O)C1 (configuration not stated)	-3.2	-18.1	1.8	42.0*	0.0
COc1cccc(N(CC(=O)N2CCCC2)S(C)(=O)=O)c1	13.0	1.6	0.2	5.5	-4.5
CCCN1C(=O)c2ccccc2CC1(C)C(=O)NC1CCCCC1 (configuration not stated)	4.8	.	-0.3	.	.
Cc1ccc(NC(=S)NC2CCN(Cc3ccccc3)CC2)cc1C	-24.4	-8.7	3.1	77.6*	?
COc1ccccc1CCN1CCCC(CN(C)C(=O)c2ccoc2)C1 (configuration not stated)	-11.0	-2.0	0.0	41.9*	-27.3
O=C(O)c1cccc(CN2C(=O)S/C(=C/c3cccc([N+](=O)[O-])c3)C2=O)c1	4.3	-1.1	-0.5	33.6*	2.1
COc1ccc(NC(=S)NNS(=O)(=O)c2ccc3ccccc3c2)c(OC)c1	-3.6	-0.5	1.6	43.5*	-4.7
CC1(C(=O)NC2CCN(Cc3ccccc3)CC2)CCN1Cc1ccc2ccccc2c1 (configuration not stated)	.	-5.9	.	.	-13.2
COc1ccc2c(c1)-c1nc(NC(=O)c3ccco3)sc1CC2	1.9	3.0	-1.1	4.9	0.7
CC(=O)c1c(C)[nH]c(C(=O)OCC(=O)Nc2ccccc2Cl)c1C	5.0	5.1	0.8	20.2	-2.4
Cc1noc(C)c1COc1ccc(C(=O)OC(C)C(=O)Nc2ccc(N3CCOCC3)cc2)cc1 (configuration not stated)	0.5	-1.2	-1.9	44.7*	0.8
Cc1csc(=O)n1CCC(=O)OCC(=O)Nc1ccc(S(N)(=O)=O)cc1	2.2	-0.3	-0.8	53.9*	0.5
Cc1ccccc1NC(=O)NCCCN1CCN(C)CC1	8.9	2.1	-0.2	3.3	4.7
Cc1ccc(-c2nn(-c3ccccc3)cc2CNCc2ccccc2)cc1	-38.4	2.0	0.2	51.0*	-20.8
Cc1ccc(C(=O)CC2(O)C(=O)N(CCc3ccccc3)c3ccc(Cl)cc32)cc1 (configuration not stated)	1.1	.	-2.3	.	.
Cc1cccc(N2CCN(S(=O)(=O)c3ccc4c(c3)NC(=O)CO4)CC2)c1C	0.9	-2.9	0.0	3.1	-4.0
COc1ccc(Cl)cc1C(=O)NCCCn1ccnc1	-12.4	2.5	1.4	2.3	-8.0
